The campaign covered roughly 94,000 compounds. About 4,000 (4.3%) were called active. Roughly 29% stayed inconclusive and do not appear here. The full list was thinned out, with actives kept by preference. Unmarked numbers belong to inactive results. Calls come from the whole dose curve; as a rule, active = well fitted inhibition curve with a large enough effect; inconclusive = small, poorly fitted or top-dose-only effect; inactive = no such curve, though single readings can be large or run the other way.

This note sets out measurements from PubChem BioAssay AID1345082 (National Center for Advancing Translational Sciences (NCATS), 2018).
% is set by controls: 0 for no effect and ±100 for the full control effect; potency is the fitted concentration of half-maximal effect.

The nature of the test: Cytotoxic Profiling in NIH 3T3 Cell Line of Diverse Libraries Using Quantitative High-Throughput Screening. Note: nearly all actives have a fitted effect of over 55% in size. To be noted: NIH 3T3 viability, CellTiter-Glo ATP luminescence, 48-72 h; series mostly up to 96.7 µM; activity change, negative = cytotoxicity: at the top concentration. The text has this:
Cell-based phenotypic screening is a commonly used approach to discover biological pathways, novel drug targets, chemical probes and high-quality hit-to-lead molecules. Many hits identified from high-throughput screening campaign are ruled out through a series of follow-up potency, selectivity/specificity, and cytotoxicity assays. Prioritization of molecules with little or no cytotoxicity for a more in-depth downstream evaluation influence the future direction of projects, so cytotoxicity profiling of the screening libraries at early stage is essential for increasing the likelihood of candidate success. In this study, we analyzed results from a cell-based cytotoxicity screening campaign, comprising nearly 10,000 compounds in NCATS annotated libraries, and over 100,000 compounds in a diversity library, evaluated in four normal cell lines (HEK 293, NIH 3T3, CRL-7250 and HaCat) and a cancer cell line (KB 3-1, a HeLa subline) with overall screening outcomes, hit rates, pan-activity and selectivity. For the annotated library, we also examined the primary targets and mechanistic pathways regularly associated with cell death. To our knowledge, this is the first study to use high-throughput screening to profile large libraries for cytotoxicity assessment in both normal and cancer cell lines. In summary, the results generated here constitutes a valuable resource for the scientific community and provides insight on identifying cytotoxic compounds with particular mechanisms of action, and prioritizing compounds with suitable cytotoxicity profile for further evaluation.
NIH 3T3 cells were seeded into white 1536-well plates using a Multidrop Combi peristaltic dispenser (ThermoFisher, Waltham, MA) at a density of 400 cells/well in 5 uL of medium respectively. A pintool (Kalypsys) was used to transfer 23 nL of compound solution to the 1536-well assay plates. After 48 or 72 hr incubation at 37 degree Celsius, 5% CO2 and 95% humidity, 2.5 uL of CellTiter-Glo (Promega) was dispensed into each well using a dispenser (Aspect Automation, St. Paul, MN) with solenoid valves (Lee Valves, Westbrook CT). Plates were left at room temperature for 10 min before imaging the ATP-coupled luminescence using a ViewLux microplate imager (PerkinElmer, Waltham, MA).
Take `O=C1NC2(CCCN([S+](=O)([O-])c3ccccc3)C2)COc2ccccc21` (stereo not drawn): the Potency is 22.4 µM (active). With `COc1ccccc1CNC(=O)c1nn(CC2CC2)c2c1CNCC2`, the “activity change, negative = cytotoxicity” value is -23.4%. Consider `Cn1ncc2c(C(=O)NCC#N)cc(-c3cccc(C(F)(F)F)c3)nc21`, for which the “activity change, negative = cytotoxicity” value is -27.8%. Regarding `CC[C@H]1CN(C(=O)Nc2ccccc2)CC[C@H]1CC(=O)Nc1ccccc1`, the “activity change, negative = cytotoxicity” value was -17.9% [at 174 µM]. Consider `O=C(NCc1ccccn1)c1ccc2oc(-c3cccnc3)nc2c1`, for which the “activity change, negative = cytotoxicity” value was -20.7%. With `C=CCOC(=O)Nc1nc2c(s1)C[C@@H]1[C@](C)(CO)[C@H](O)CC[C@@]1(C)[C@@H]2CC(=O)N(CC)CC`, the “activity change, negative = cytotoxicity” value was -24.1%. Turning to `COc1ccc(Nc2ccnc(N3CCC(C(=O)N4CCN(C(C)=O)CC4)CC3)n2)cc1`, the “activity change, negative = cytotoxicity” value was -9.35%.

Turning to `O=C(c1ccnc(-c2nnc3ccc(N4CCOCC4)nn23)c1)N1CCCCC1`, the Potency was 20 µM (active). As to `CC(=O)N1CCC(NC[C@H]2O[C@H](Cc3cc(-c4cccc(O)c4)on3)CC[C@@H]2O)CC1`, the “activity change, negative = cytotoxicity” value is -11% [at 138 µM]. `COc1ccc(-c2cc(N3CCC(NC(=O)c4ccoc4)CC3)n[nH]2)cc1`: the “activity change, negative = cytotoxicity” value is -20.6%. Take `CCOc1cc(C(=O)N2CCCN(c3cc(-c4ccccc4)[nH]n3)CC2)cc(OCC)c1OCC`: the “activity change, negative = cytotoxicity” value is -8.89%. Take `CCCOCCCNC(=O)c1c(C)noc1-c1cc(OC)c(OC)c(OC)c1`: the Potency result was “inactive”.

As to `O=C(C[C@@H]1CCNC[C@@H]1Cc1cc(-c2ccc(F)cc2)on1)NCCN1CCOCC1`, the “outcome” value was “inactive [at 174 µM]”. Regarding `O=C(NCC1CN(Cc2ccccc2)CC12CN(c1ccccc1)C2)Nc1ccccc1` (stereo not drawn), the Potency is 39.8 µM (active).

As to `CC(=O)N1CC2(CCN(Cc3ncc[nH]3)CC2)CC1C(=O)O` (stereo not drawn), the “activity change, negative = cytotoxicity” value was 0.833%. With `O=C(c1ccc(F)cc1)N1CCC[C@H]1c1nc(-c2ccccc2Cl)no1`, the “activity change, negative = cytotoxicity” value was -13.6%. Regarding `COc1ccc(-c2[nH]nc3ncc(-c4cn[nH]c4)nc23)cc1F`, the “activity change, negative = cytotoxicity” value was -67.3% [at 138 µM].

As to `CC1=C[C@@H](CNC2CCN(C)CC2)[C@H](C(C)C)C[C@H]1Cc1nc2ccccc2[nH]1`, the Potency was 35.5 µM (active). As to `COCc1cc(C[C@@H]2CC[C@H](O)[C@@H](CN(CC3CCCCC3)CC3CCCCC3)O2)no1`, the “activity change, negative = cytotoxicity” value was -16%. Consider `Cn1c([C@H]2CCN(C3CCOCC3)C2)nc2ccccc21`, for which the “activity change, negative = cytotoxicity” value is -5.14% [at 230 µM]. For the molecule `O=C(c1cccnc1)N1CCN(c2cc(-c3ccccc3)[nH]n2)CC1`, the “activity change, negative = cytotoxicity” value is -25.7%. Consider `Cn1cnc(S(=O)(=O)N[C@H]2CCN(C(=O)CSCC(=O)O)[C@H](C(=O)N[C@H](Cc3ccccc3)C(N)=O)C2)c1`, for which the “activity change, negative = cytotoxicity” value is 0.91%. On the same count and under the same terms, the result for `CCNc1cc(N2CCC(CCC(=O)Nc3ccc(C)cc3C)CC2)ncn1` reads -28%; that for `O=C(NCCc1ccccc1)c1ccc2c(c1)OCCN(CCC(F)(F)F)C2`, -8.88% [at 138 µM]. In the case of `COc1cccc([S+](=O)([O-])N2CCC3(C2)N=C(c2ccncc2)C(=O)N3)c1` (stereo not drawn), the “activity change, negative = cytotoxicity” value is -25.3%. With `Cc1noc(C)c1[S+](=O)([O-])N1CCCC2(CC(Cc3ccccc3)=NO2)C1` (stereo not drawn), the “activity change, negative = cytotoxicity” value is -15.9%. `O=C(NC1CCCCC1)C1CCCN(c2nccc(Nc3ccccc3F)n2)C1` (stereo not drawn): the Potency is 14.1 µM (active). On to `NCc1ccc(-c2cncnc2)cc1`, for which the “activity change, negative = cytotoxicity” value is 1.34% [at 174 µM]. Regarding `C[S+](=O)([O-])N1Cc2ccccc2OC2(CCN(C(=O)Cc3cccc(O)c3)CC2)C1`, the “activity change, negative = cytotoxicity” value is -6.82%. `COc1cccc(CCC(=O)N2CCCC2c2nc(C3CCOCC3)no2)c1` (stereo not drawn): the “activity change, negative = cytotoxicity” value is -6.83%. `O=C(NCc1cccnc1)c1nc(-c2ccc(Cl)nc2)c2cnccn12`: the “activity change, negative = cytotoxicity” value was -19.1%. As to `CN1C(=O)CC[C@]2(C(=O)NCc3ccc4c(c3)OCO4)CCCC[C@@H]12`, the “activity change, negative = cytotoxicity” value is -2.74%. On to `CCCN1CC(Oc2ccc(-c3noc(C4CC4)n3)cc2)C1`, for which the “activity change, negative = cytotoxicity” value was -8.55%.

In the case of `Cc1noc(C)c1[S+](=O)([O-])NC1CCN(Cc2cccc(-c3ccc(F)c(F)c3)c2)CC1`, the Potency is 14.1 µM (active). As to `O=C(Nc1ccc(Oc2ccccc2)cc1)O[C@@H]1CO[C@H]2[C@@H]1OC[C@@H]2NCC1CC1`, the “activity change, negative = cytotoxicity” value was -28.6% [at 174 µM]. For the molecule `Cc1oc(-c2cccc(Oc3ccccc3)c2)nc1CN1CCOC(CCN)C1` (stereo not drawn), the Potency was 25.1 µM (active). Take `Cc1cccc(C)c1-c1nc(C(=O)NCc2ccc(F)cc2)n2ccccc12`: the “activity change, negative = cytotoxicity” value was -23.7%. As for `NC(=O)c1cccc(-c2ncc3c(n2)OCCN(c2cccc(C(F)(F)F)c2)C3=O)c1`, the Potency was 15.8 µM (active). Regarding `CCOc1ccc2c(n1)CCN(C(=O)Nc1ccc(OC)cc1C)C2`, the “activity change, negative = cytotoxicity” value is -23.3%. Consider `O=C(CC1COCCN1)N1CCC(OCc2cccnc2)CC1` (stereo not drawn), for which the outcome was inactive. On the same count and under the same terms, the result for `COc1cccc(-c2ccc(CN3CCCC(NC(=O)NC4CCCC4)C3)cc2)c1` (stereo not drawn) reads “inactive”. As for `CCn1ccnc1CN(C)C1CCCN(CCc2ccccc2)C1` (stereo not drawn), the molecule was called inactive. In the case of `COc1ccc(CN2CCc3oc(C)c(C(=O)NCCN4CCCC4)c3C2)cc1`, the “activity change, negative = cytotoxicity” value was -16.9%. With `CC1=C[C@@H](CNC(=O)NC(C)C)[C@H](C(C)C)C[C@H]1Cc1nnc(-c2ccncc2)o1`, the Potency was 56.2 µM (active). Turning to `CN(Cc1ccccc1)Cc1cn([C@H]2CO[C@H]3[C@@H]2OC[C@@H]3NS(C)(=O)=O)nn1`, the “activity change, negative = cytotoxicity” value was -3.96% [at 174 µM].

For `CC(=O)c1ccc(NC(=O)N2CCc3c(nc(-c4ccc(F)cc4)[nH]c3=O)C2)cc1`, the “activity change, negative = cytotoxicity” value was -8.56%. Same read-out and setting: the result for `CCCN1CCN(c2ccc(C(=O)N(C)Cc3ccc4ccccc4n3)cn2)CC1` reads -1.06%; that for `O=C(c1nc2sccn2c1CN1CCCC(CO)C1)N1CCCCC1` (stereo not drawn), -1.87%.
